# PubChem BioAssay (NCATS)
# Where “and” joins values, the source holds several entries; their conditions need not be identical. Identical values can stand only once. Inconclusive results are not listed. Calls of active or inactive are those of the source. Calls come from the whole dose curve; as a rule, active = well fitted inhibition curve with a large enough effect in the signal ratio, with a control signal flat (not every such curve was filed as active); inconclusive = small, poorly fitted or top-dose-only effect, or effect the other way, or a change in a side signal; inactive = no such curve, though single readings can be large or run the other way; the % refers to the signal ratio.
# Test system: not listed separately
# Experiment: qHTS assay for small molecule antagonists of retinoid X receptor alpha signaling (AID 588546)
# Conditions: HEK293T RXRa-UAS-bla, beta-lactamase ratio, antagonist mode; measured here: W530 green channel, cytotoxicity proxy
# Method in brief: (§1)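 Beta-lactamase reporter inhibition, read as CCF4 fluorescence ratio (ex 405, em 460/530 nm) after 2 h at RT. HEK293T UAS-bla cells, 2500/well, were stimulated with 9-cis-RA at 500 or 100 nM final alongside test compound for 18 h at 37 C.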
# % is set by controls: 0 for no effect and ±100 for the full control effect.
row,Compound,max response
1,CC(=O)[C@@]1(O)CC[C@H]2[C@@H]3CCC4=CC(=O)CC[C@]4(C)[C@H]3CC[C@@]21C,9.81%
2,CC(=O)Nc1nnc(S(N)(=O)=O)s1,-6.44%
3,O=C(O)CCCCCCCC(=O)O,-5.98%
4,CCCCNC(=O)NS(=O)(=O)c1ccc(C)cc1,-0.0633%
5,COc1cc(Cc2cnc(N)nc2N)cc(OC)c1OC,-17.2%
6,C[C@]12CCC(=O)C=C1CC[C@@H]1[C@@H]2C(=O)C[C@@]2(C)[C@H]1CC[C@]2(O)C(=O)CO,12.6%
7,NC(=O)N1c2ccccc2C=Cc2ccccc21,-1.27% and -13.7%
8,COc1ccc(CN(CCN(C)C)c2ccccn2)cc1,1.42%
9,C[C@]12C=CC(=O)C=C1CC[C@H]1[C@@H]3C[C@@H](O)[C@](O)(C(=O)CO)[C@@]3(C)C[C@H](O)[C@@]12F,-1.48%
10,CC(C)(Oc1ccc(CCNC(=O)c2ccc(Cl)cc2)cc1)C(=O)O,1.78%
11,O=c1[nH]c(=O)n([C@H]2C[C@H](O)[C@@H](CO)O2)cc1Br,11.1%
12,CCCCOCCOCCOCc1cc2c(cc1CCC)OCO2,-2.81% and -3.67%
13,Nc1ncn([C@@H]2O[C@H](CO)[C@@H](O)[C@H]2O)c(=O)n1,-15%
14,CN=C(NC#N)NCCSCc1nc[nH]c1C,1.01%
15,NC(=Nc1ccccc1)Nc1ccccc1,-5.44% and -1.29%
16,Cc1ccc(S(=O)(=O)NC(=O)NN2CCCCCC2)cc1,-4.69%

# Biological target: Retinoic acid receptor RXR-alpha (Homo sapiens) (UniProt P19793)
# Sequence (P19793 whole entry, looked up): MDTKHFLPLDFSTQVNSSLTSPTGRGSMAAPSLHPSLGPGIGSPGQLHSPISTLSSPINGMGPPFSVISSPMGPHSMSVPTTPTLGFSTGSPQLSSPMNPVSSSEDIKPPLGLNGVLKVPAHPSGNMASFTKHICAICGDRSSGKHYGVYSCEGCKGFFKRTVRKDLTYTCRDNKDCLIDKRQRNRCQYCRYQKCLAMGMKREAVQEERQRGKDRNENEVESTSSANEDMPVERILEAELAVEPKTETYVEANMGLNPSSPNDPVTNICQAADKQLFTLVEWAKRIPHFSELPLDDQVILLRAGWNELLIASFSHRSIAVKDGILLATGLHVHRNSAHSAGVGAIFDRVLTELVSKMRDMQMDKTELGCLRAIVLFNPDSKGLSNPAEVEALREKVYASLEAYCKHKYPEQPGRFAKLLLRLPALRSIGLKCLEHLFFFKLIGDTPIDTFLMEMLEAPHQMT
# Experiment: as above
# Conditions: HEK293T RXRa-UAS-bla, beta-lactamase ratio, antagonist mode
# Method in brief: as §1
row,Compound,max response
1,CC(=O)[C@@]1(O)CC[C@H]2[C@@H]3CCC4=CC(=O)CC[C@]4(C)[C@H]3CC[C@@]21C,-1.98% (inactive)
2,CC(=O)Nc1nnc(S(N)(=O)=O)s1,-1.61% (inactive)
3,O=C(O)CCCCCCCC(=O)O,0.796% (inactive)
4,CCCCNC(=O)NS(=O)(=O)c1ccc(C)cc1,-16.3% (inactive)
5,COc1cc(Cc2cnc(N)nc2N)cc(OC)c1OC,0.608% (inactive)
6,C[C@]12CCC(=O)C=C1CC[C@@H]1[C@@H]2C(=O)C[C@@]2(C)[C@H]1CC[C@]2(O)C(=O)CO,-20.1% (inactive)
7,NC(=O)N1c2ccccc2C=Cc2ccccc21,2.96% (inactive) and -0.41% (inactive)
8,COc1ccc(CN(CCN(C)C)c2ccccn2)cc1,2.77% (inactive)
9,C[C@]12C=CC(=O)C=C1CC[C@H]1[C@@H]3C[C@@H](O)[C@](O)(C(=O)CO)[C@@]3(C)C[C@H](O)[C@@]12F,-2.06% (inactive)
10,CC(C)(Oc1ccc(CCNC(=O)c2ccc(Cl)cc2)cc1)C(=O)O,-3.89% (inactive)
11,O=c1[nH]c(=O)n([C@H]2C[C@H](O)[C@@H](CO)O2)cc1Br,7.58% (inactive)
12,CCCCOCCOCCOCc1cc2c(cc1CCC)OCO2,-27.1% (inactive) and 3.9% (inactive)
13,Nc1ncn([C@@H]2O[C@H](CO)[C@@H](O)[C@H]2O)c(=O)n1,19.1% (inactive)
14,CN=C(NC#N)NCCSCc1nc[nH]c1C,4.57% (inactive)
15,NC(=Nc1ccccc1)Nc1ccccc1,-22.5% (inactive) and -7.28% (inactive)
16,Cc1ccc(S(=O)(=O)NC(=O)NN2CCCCCC2)cc1,-7.05% (inactive)
